# Measured values as given in PubChem BioAssay AID1850 (Southern Research Specialized Biocontainment Screening …, 2009).
# Values joined by “and” are separate entries in the source; they are usually repeats but may differ in a detail not shown here. Equal entries are not always repeated. Hit rate of the full screen: of about 310,000 compounds, about 1,000 (0.32%) were called active. A selection follows. Measured potencies and affinities stand elsewhere. A number with no mark means an inactive call. No rule for the calls is given here.
# Experiment: PhoP regulon inhibitors, Salmonella typhi PhoP promoter GFP reporter, confirmatory (AID 1850);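 also: 0% = induced wells with vehicle and 100% = uninduced wells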
# Settings: fluorescence, 4 h, at 50 µM, active compounds read high
row,SMILES,inhibition
1,CC(C)(C)C(=O)Nc1ccnn1C1CCN(C(=O)c2ccc(Cl)cc2F)CC1,-1.83%
2,Cc1cc(OCc2nc(-c3cccnc3)no2)c(C)cc1Br,-4.41%
3,O=C1[C@@H]2Cc3c([nH]c4ccccc34)C(c3cccc(Br)c3)N2C(=O)CN1C1CCN(Cc2ccccc2)CC1 (stereo partly drawn),0.55%
4,CCOc1cc(C(=O)Nc2ccccc2N2CCOCC2)ccc1OCC(=O)N1CCCCC1,-2.04%
5,C[C@@H]1Cc2c(O)c(O)cc(O)c2C(=O)O1,6.45%
6,CC1Oc2cc3c(-c4c(O)cc(O)c5c(O)c6c(cc45)OC(C)C(C)C6=O)c(O)cc(O)c3c(O)c2C(=O)C1C (stereo not drawn),15.3%
7,Cc1cnc(C(=O)NC2CC(C)(C)Cc3c2cnn3-c2cccc(F)c2)cn1 (stereo not drawn),-5.99%
8,NC(=O)c1ccc(SCC(=O)OCC(=O)NCc2ccco2)c([N+](=O)[O-])c1,-1.63%
9,Nc1nc(N)nc(-c2cccc(Cl)c2Cl)n1,-6.05%
10,Nc1nnc(-c2ccccc2)c(-c2ccccc2)n1,-9.89%
11,CC(=O)N1CCN(S(=O)(=O)c2cccc(C(=O)Nc3ccccc3N3CCCC3)c2)CC1,-2.62%
12,O=C(O)[C@H](Cc1ccccc1)NC(=O)N1CCOCC1,-2.76%
13,O=C(CCNC(=O)c1ccc(Br)cc1)NCc1cccnc1,-2.13%
14,COc1ccc2[nH]cc(C(=O)CCl)c2c1,30.9%
15,COc1ccc2c(C(=O)CN3CCN(CCO)CC3)c[nH]c2c1,-2.19%
16,CCc1nc(SCC#N)c(C#N)cc1C,-1.52%
17,CC(Cc1cccc(C(F)(F)F)c1)NCCOC(=O)c1ccccc1 (stereo not drawn),12.2% and -11.7%
18,CC(CCc1ccccc1)NCc1cccc2ccccc12 (stereo not drawn),-6.36%
19,CNC[C@@H](C)NC[C@@H](Cc1ccccc1)NCCc1ccccc1,19.6%
20,COc1ccccc1CCNCc1cccc(C(F)(F)F)c1,2.37%
21,CCC[C@H](CN[C@@H](CNC)[C@H](C)O)NCCc1ccc(OC)cc1,-14.6%
22,CCC[C@@H](CN[C@@H](CNC)[C@H](C)CC)NCC1CCC(C(C)(C)C)CC1 (stereo partly drawn),11.1%
23,Cc1cc(C)n2c(Nc3ccc4c(c3)OCCO4)c(-c3ccccc3)nc2n1,-10.2%
24,CCCCN1C(=O)C2NN=C(C(=O)OCC)C2C1=O (stereo not drawn),8.14%

row,SMILES,inhibition
1,Cc1ccc(-n2nc3c(c2NC(=O)c2ccc4c(c2)OCO4)CS(=O)(=O)C3)cc1C,-5.55%
2,COc1ccccc1N1C(=O)c2ccccc2NC1c1cc(OC)c(OC)c(OC)c1 (stereo not drawn),2.7%
3,CCc1ccccc1NC(=O)C1CCN(C(=O)c2ccc([N+](=O)[O-])cc2)CC1,-0.4%
4,O=C(NCc1ccc(OC(F)(F)F)cc1)C1CC2Cn3c(nc4ccccc43)C2N1Cc1ccccc1 (stereo not drawn),2.43%
5,N#Cc1c(-c2ccccc2)cc(-c2ccc(O)cc2)nc1N,-7.46%
6,O=C(COC(=O)c1ccccc1[N+](=O)[O-])NC(=O)c1ccccc1,-0.26%
7,CCNC(=O)Cn1c(=O)c(=O)n(Cc2ccccc2)c2ccc(Cl)cc21,-13.1%
8,Cc1ccc(CC2CC(=O)N(c3ccc(C)cc3)C2=O)cc1 (stereo not drawn),7.02%
9,CCn1c2ccccc2c2cc(NC(=O)CSc3nnc(-c4ccccc4OC)n3N)ccc21,-0.4%
10,N=c1c2c(-c3ccccc3)c(-c3ccccc3)n(Cc3ccco3)c2ncn1CCCO,12.1%
11,N=c1c2c(-c3ccccc3)c(-c3ccccc3)n(Cc3ccccc3)c2ncn1CCCn1ccnc1,-3.96%
12,CCOC(=O)C1=C(CS(=O)(=O)c2ccccc2)NC(=O)NC1c1ccc(OC)c(OC)c1 (stereo not drawn),-2.15%
13,Cn1c2c(c(=O)n(C)c1=O)CN(Cc1ccc(F)cc1)CN2,7.57%
14,c1ccc2[nH]c(-c3ccncc3)nc2c1,5.01%
15,Fc1ccc(-c2nc3ccccc3[nH]2)cc1,-1.08%
16,C[N+](C)(C)CCCCCC[N+](C)(C)C,-25.1%
17,C[N+](C)(C)CCCCCCCCCC[N+](C)(C)C,8.92%
18,CCCCCC[N+](C)(C)CCSSCC[N+](C)(C)CCCCCC,5.58%
19,C#CC[N+](C)(C)CCCCCCCCCC,2.68%
20,CC1CC(=O)Nc2ccccc2N1C(=O)Nc1ccc(F)cc1 (stereo not drawn),-0.31%
21,Cc1ccc(-c2ccc(C(=O)O)o2)cc1Cl,6.76%
22,CCOC(=O)C(=CNc1cc(C)ccc1C)C(=O)OCC,-9.72%
23,CCOC(=O)Cc1csc(NC(=O)c2cnc3scc(C)n3c2=O)n1,-13.9%
24,CN1CCN(C(c2ccccc2)c2ccc(Cl)cc2)CC1 (stereo not drawn),-4.81%

row,SMILES,inhibition
1,CN1CCN(C(c2ccccc2)c2ccccc2)CC1,-1.19%
2,O=C(O)c1cc(S(=O)(=O)N2CCN(C(c3ccccc3)c3ccccc3)CC2)ccc1Cl,-2.19%
3,CN1CCN(CCOc2cccc(Cl)c2)CC1,4.36%
4,Cc1cc(C)cc(C(=O)NCC(=O)OC(C)C(=O)N(C)c2ccccc2)c1 (stereo not drawn),-2.85%
5,Cc1nc2sc3c(c2c(=O)[nH]1)CCCCC3,-10.5%
6,Cc1ccccc1-n1ccnc1SCC(=O)NCc1ccco1,1.18%
7,O=C(c1ccc(Cl)c(NC2=NC3CS(=O)(=O)CC3S2)c1)N1CCN(c2ccccc2)CC1 (stereo not drawn),-0.27%
8,Cc1ccc(OCCn2cc(C#N)c3ccccc32)cc1,-3.38%
9,COc1ccc(F)cc1S(=O)(=O)NC1CC(C)(C)NC(C)(C)C1,-0.42%
10,CCOc1cccc2sc(=NC(=O)CCS(=O)(=O)c3ccc(F)cc3)n(C)c12,-5.1%
11,O=C(C1CCCN(S(=O)(=O)c2cccc3nonc23)C1)N1CCN(c2cccc(Cl)c2)CC1 (stereo not drawn),2.17%
12,CCCNC(=O)C1CC(=O)N(c2ccc(OCC)cc2)C1 (stereo not drawn),-4.98%
13,CSc1nc(NCc2ccco2)c2ccccc2n1,3.85%
14,Oc1ccccc1Nc1nc(NCc2ccccc2)c2ccccc2n1,2.95%
15,COc1ccc(OC)c(Nc2nc(NCc3ccco3)c3ccccc3n2)c1,-4.32%
16,COc1cccc(-c2nc(NCc3ccco3)c3ccccc3n2)c1O,-5.74%
17,Cc1cccc(Nc2nc(NCc3ccco3)nc(N)c2[N+](=O)[O-])c1,-3.95%
18,Fc1ccccc1-c1nc(NCc2ccco2)c2ccccc2n1,-5.43%
19,Cc1cccc(Nc2nc(N)c([N+](=O)[O-])c(NCc3ccco3)n2)c1,-6.31%
20,Cc1ccccc1Nc1nc(NCc2ccco2)c2ccccc2n1,-14.1%
21,COc1ccccc1-c1c(C)nn2c(N3CCC4(CC3)OCCO4)cc(C)nc12,-2.41%
22,O=C(COC(=O)C1CC(=O)N(c2nc(-c3ccccc3)cs2)C1)c1ccccc1 (stereo not drawn),-9.24%
23,CC(=O)NC(Cc1ccc(N(CCCl)CCCl)cc1)C(=O)NCC(=O)NCC(=O)O (stereo not drawn),6.1%
24,Cc1nn(CCCC(=O)NCCCN2CCN(C)CC2)c(=O)c2c1sc1ccccc12,11.5%

row,SMILES,inhibition
1,Cc1ccc(S(=O)(=O)NCCC(=O)OCc2ccc([N+](=O)[O-])cc2)cc1C,-4.36%
2,COC(=O)c1cc2oc(C)cc2n1CC(=O)N1CCCc2ccccc21,-6.03%
3,O=C(Nc1ccn(Cc2c(F)c(F)c(F)c(F)c2F)n1)c1cccc(Cn2cc([N+](=O)[O-])cn2)c1,-7.4%
4,CCc1cccc(C)c1NC(=O)c1cccnc1,-4.39%
5,O=C1C(Cl)=C(NCCN2CCCCC2)C(=O)c2ccccc21,-2.93%
6,Cc1ccc(Nc2nc(NCc3ccco3)c3ccccc3n2)cc1,5.88%
7,Nc1nc(Nc2ccccc2)nc(NCc2ccco2)c1[N+](=O)[O-],3.06%
8,O=C(OCC(=O)N(Cc1ccccc1)Cc1ccccc1)c1ccccc1NCCO,-4.63%
9,CSc1nc2c(c(=O)[nH]1)C(c1ccc(C(F)(F)F)cc1)CC(=O)N2 (stereo not drawn),6.77%
10,CNc1oc(-c2cccs2)nc1S(=O)(=O)c1ccccc1,-10%
11,COc1ccc(C(OCC(O)CN(C)C2CCCCC2)c2ccc(OC)cc2)cc1 (stereo not drawn),-25.4%
12,O=C(N/N=C/c1ccc([N+](=O)[O-])s1)c1ccccc1,6.9%
13,Cc1ccc(/C=N/NC(=O)C(O)c2ccccc2)o1 (stereo not drawn),1.91%
14,O=C(N/N=C/c1ccc(-c2ccc([N+](=O)[O-])cc2)o1)C(O)c1ccccc1 (stereo not drawn),-3.63%
15,O=C(N/N=C/c1ccc(Cl)s1)C(O)c1ccccc1 (stereo not drawn),-6.88%
16,O=C(N/N=C/c1ccc([N+](=O)[O-])s1)c1cccc(Br)c1,-0.18%
17,Cc1ccc(NC(C)C(=O)N/N=C/c2ccc([N+](=O)[O-])s2)cc1 (stereo not drawn),-1.13%
18,O=C(N/N=C/c1ccc(Br)s1)c1ccccc1[N+](=O)[O-],-8.63%
19,Cc1cc(C(=O)N/N=C/c2ccc([N+](=O)[O-])s2)c2ccccc2n1,4.3%
20,O=C(c1cc2ccccc2cc1O)N1CCN(c2ccc([N+](=O)[O-])cc2)CC1,6.8%
21,O=C(NCCCSc1ccccc1)c1ccc(=O)[nH]c1,-9.17%
